The results in this text go back to PubChem BioAssay (NCI).

The panel holds about 83,000 compounds, 20% with a hit somewhere; the sample as a whole holds those more often.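 Treatment: one concentration, 48 hours, 96-well format. Scoring: percent growth, with anything below 10 considered active.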 Values without a mark were called inactive. Active and inactive are the calls of the source.

Some test systems named below: HCT-15 colon; HT29 colon; SNB-75 CNS; SNB-19 CNS; U251 CNS; PC-3 prostate; SK-MEL-5 melanoma; UACC-62 melanoma; LOX IMVI melanoma; SK-MEL-28 melanoma.
Common to all, as to experiment: NCI-60 one-dose screen, 48 h (100 = growth as untreated, 0 = no growth, -100 = all killed)
Holding throughout (conditions): 10 µM unless noted

On to `O=C(O)c1cccc(S(=O)(=O)c2ccccc2)c1`, for which the growth in the assay with HCT-15 colon was 99.4%; in the assay with HT29 colon, 104%; in the assay with SNB-75 CNS it was 84.2%; in the assay with SNB-19 CNS it was 110%; with U251 CNS, 108%; with PC-3 prostate it was 100%. The growth was 97% in the assay with SK-MEL-5 melanoma, 101% in the assay with UACC-62 melanoma, 99% in the assay with LOX IMVI melanoma and 98.9% in the assay on SK-MEL-28 melanoma.

As to `COc1ccc(C(=O)NC(=O)Nc2ccc3c(c2)NC(=O)/C3=C\c2[nH]c(C)c(CCC(=O)O)c2C)c(F)c1`, the growth in the assay with HCT-15 colon is 39.6%; in the assay on HT29 colon, 55.6%; in the assay with SNB-75 CNS it was 44.2%; in the assay with SNB-19 CNS, 27%; with U251 CNS it was 0.371% (active); in the assay on PC-3 prostate, 30.2%. Besides, the growth with SK-MEL-5 melanoma is 25.2%; with UACC-62 melanoma, 25.7%; in the assay with LOX IMVI melanoma, 26.9%; with SK-MEL-28 melanoma, 31.1%.

With `CO[C@H]1/C=C/C=C/C=C/C[C@H](OC(=O)[C@@H](C)NC(=O)C2CCCCC2)[C@H](C)[C@@H](O)/C(C)=C\CCC2=CC(=O)C=C(NC(=O)C1)C2=O`, the growth in the assay on HCT-15 colon was 6.39% (active); with HT29 colon, -28.8% (active); with SNB-75 CNS, -20.2% (active); in the assay with SNB-19 CNS, 2.4% (active); in the assay on U251 CNS, -19.6% (active); in the assay with PC-3 prostate, -2.95% (active). Further, the growth in the assay on SK-MEL-5 melanoma is -57% (active); in the assay with UACC-62 melanoma, 2.09% (active); in the assay on LOX IMVI melanoma it was -38.8% (active); in the assay on SK-MEL-28 melanoma it was -3.36% (active).

With `CNCCCOc1c(Br)cc(CCNC(=O)/C(Cc2ccc(OC)c(Br)c2)=N/O)cc1Br`, the growth with HCT-15 colon was 22.9%; in the assay on HT29 colon, 5.72% (active); with SNB-75 CNS, 50.6%; in the assay on SNB-19 CNS, 50.3%; in the assay on U251 CNS it was 27.5%; in the assay on PC-3 prostate, 34.5%. Besides, the growth is 38.9% in the assay on SK-MEL-5 melanoma, 9.73% (active) in the assay with UACC-62 melanoma, -35.4% (active) in the assay on LOX IMVI melanoma and -21.7% (active) with SK-MEL-28 melanoma.

For the compound `CC(C(=O)O)N1C(N)=NNC1c1ccccc1O` (stereo not given), the growth in the assay with HCT-15 colon was 68.4%; in the assay on HT29 colon, 99.3%; with SNB-75 CNS it was 74.4%; in the assay on SNB-19 CNS, 88.5%; in the assay on U251 CNS, 85.9%; in the assay on PC-3 prostate, 83.3%. The growth in the assay with SK-MEL-5 melanoma is 85.5%; with UACC-62 melanoma, 81.9%; in the assay with LOX IMVI melanoma, 78.3%; with SK-MEL-28 melanoma, 106%.

As to `CC(C)C(=O)Nc1nc2c(s1)CCCc1ccn(S(=O)(=O)c3ccccc3)c1-2`, the growth with HCT-15 colon was 94%; with HT29 colon it was 83.7%; with SNB-75 CNS it was 89.4%; with SNB-19 CNS, 110%; with U251 CNS, 102%; with PC-3 prostate it was 85.3%. The growth was 93.3% with SK-MEL-5 melanoma, 87% with UACC-62 melanoma, 96.9% in the assay with LOX IMVI melanoma and 106% in the assay with SK-MEL-28 melanoma.

`C=C1C(=O)O[C@H]2[C@H]1CC/C(COC(=O)c1ccc(Br)cc1)=C\CC[C@@]1(C)O[C@@H]21`: the growth with HCT-15 colon is -26.3% (active); in the assay with HT29 colon it was -51.8% (active); with SNB-75 CNS, 56%; in the assay with SNB-19 CNS, 24%; with U251 CNS, 4.28% (active); with PC-3 prostate it was 20.3%. The growth in the assay with SK-MEL-5 melanoma is 8.33% (active); in the assay with UACC-62 melanoma, -52.4% (active); in the assay on LOX IMVI melanoma it was -94.6% (active); in the assay on SK-MEL-28 melanoma it was -27% (active).

Regarding `O=C(Nc1ccccc1Cl)c1c[nH]c(=O)c(-c2ccc(N3CCCOC4(CC4)C3)cc2)c1`, the growth with HCT-15 colon is 78.8%; with HT29 colon, 70.5%; in the assay on SNB-75 CNS, 73%; in the assay with SNB-19 CNS it was 72.4%; in the assay with U251 CNS it was 75.9%; in the assay on PC-3 prostate, 57.5%. For the same compound, the growth with SK-MEL-5 melanoma is 8.08% (active); in the assay with UACC-62 melanoma, 63.5%; with LOX IMVI melanoma, 46.7%; with SK-MEL-28 melanoma, 78.4%.

Consider `CCNC(=O)Oc1ccc(/C(=C(/CC)Cc2ccccc2)c2ccc(OCCN3CCOCC3)cc2)cc1`, for which the growth in the assay with HCT-15 colon is 39.4%; in the assay on HT29 colon, 28.6%; in the assay with SNB-75 CNS it was 70.2%; with SNB-19 CNS, 76.7%; with U251 CNS, 52.8%; with PC-3 prostate, 20.2%. Moreover, the growth with SK-MEL-5 melanoma is 39.5%; in the assay with UACC-62 melanoma, 73.2%; with LOX IMVI melanoma, 50.4%; in the assay on SK-MEL-28 melanoma, 80.6%.

For the compound `O=C(Nc1cccc([N+](=O)[O-])c1)c1ccc2ccccc2c1O`, the growth in the assay on HCT-15 colon was 66%; in the assay on HT29 colon, 93.9%; with SNB-75 CNS, 97.4%; in the assay with SNB-19 CNS, 67.6%; in the assay on U251 CNS, 49.4%; in the assay on PC-3 prostate it was 51.9%. The growth in the assay on SK-MEL-5 melanoma was 19.5%; in the assay on UACC-62 melanoma, 20.4%; in the assay on LOX IMVI melanoma it was 63.3%; with SK-MEL-28 melanoma, 93.2%.

For the compound `Cc1[nH]c2ccc(F)cc2c1CCNC(=O)C1CCN(C(=O)c2ccc(-c3ccccc3)cc2)CC1`, the growth was 35.2% with HCT-15 colon; 5.89% (active) in the assay with HT29 colon; 49.1% with SNB-75 CNS; 65.3% in the assay on SNB-19 CNS; 48.7% in the assay with U251 CNS; 23.2% in the assay on PC-3 prostate. The growth was 27.4% in the assay on SK-MEL-5 melanoma, 55% in the assay with UACC-62 melanoma, 48.8% in the assay on LOX IMVI melanoma and 67.7% in the assay on SK-MEL-28 melanoma.

For `O=C(N/N=C/c1ccccc1O)c1ccccc1O`, the growth in the assay on HCT-15 colon was 30.1%; in the assay with HT29 colon, 72.9%; in the assay with SNB-75 CNS, 78.3%; in the assay on SNB-19 CNS, 51.7%; in the assay on U251 CNS it was 36.2%; in the assay on PC-3 prostate, 39.6%. In addition, the growth was 10.6% in the assay with SK-MEL-5 melanoma, 24% in the assay on UACC-62 melanoma, 12.8% in the assay on LOX IMVI melanoma and 46.9% in the assay with SK-MEL-28 melanoma.

`COc1ccc(-c2nn(-c3ccc(NC(=O)c4ccc(Cl)c(C(F)(F)F)c4)cc3)cc2-c2ccncc2)cc1Cl`: the growth in the assay on HCT-15 colon is -26% (active); in the assay on HT29 colon, -39.5% (active); in the assay with SNB-75 CNS it was 31.1%; with SNB-19 CNS, 42.7%; in the assay with U251 CNS, 13.5%; in the assay with PC-3 prostate, 23.2%. Besides, the growth is -69.3% (active) in the assay on SK-MEL-5 melanoma, -14.6% (active) in the assay with UACC-62 melanoma, -63.9% (active) in the assay on LOX IMVI melanoma and 50.2% with SK-MEL-28 melanoma.
